This is a sample that favours compounds with a hit; in the whole collection about 7.9% have one here.
LASV entry inh: inhibitors of Lassa virus binding or cell entry. Lassa virus pseudotype entry inhibition, cell reporter. Potency, µM (top dose mostly 37.9 µM), without a hit: top-dose activity change, negative = inhibition, usual class: inhibitors. 300,000 tested, 1.2% active; calls by dose curve; tested in HEK293 cells; further: potency means the concentration at half of the fitted maximal effect; nearly all actives have a fitted effect of over 50% in size
FMDV inh: antivirals against foot and mouth disease virus; FMDV antiviral cell-based qHTS; Potency, µM (highest dose often 57.9 µM), for inactives: at the top dose activity change, negative = inhibition, actives largely listed as inhibitors; 410,000 tested, 1.2% active; AID 1159524; calls by dose curve; tested in HEK293T cells; further: read-out not given here; potency means the concentration at half of the fitted maximal effect; nearly all actives have a fitted effect of over 45% in size
HCV inhibitor: HCV inhibition; Huh7.5.1 HCVcc-Cre infection, luciferase reporter, 44 h; Potency, µM (series often up to 41.8 µM), for inactives: at the highest dose activity change, negative = inhibition, usual class: inhibitors; 340,000 tested, 3.4% active; active means well fitted inhibition curve with a large enough effect; inconclusive means small, poorly fitted or top-dose-only effect, or another doubt; inactive means no such curve, though single readings can be large or run the other way; further: potency means the concentration at half of the fitted maximal effect
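A cell-based infection assay in which seeded cells (1,000 per well) receive test compound after 4 h, are inoculated with HCVcc-Cre at approximately 0.5 moi, and are incubated 44 h before luminescence detection.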
HCMV antiviral: inhibitors of human cytomegalovirus | 410,000 tested, 4.5% active | HFF cells, HCMV-luciferase reporter, 72 h; stronger effect = lower value | AID 1259415 | activity change, negative = inhibition, % at 57.5 µM; in the data active means activity change below about -60%; inconclusive means no clear call, values can overlap the other calls; inactive means above about -39%
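Two-dose cell screen: HFF monolayers treated with compounds and infected with luciferase-expressing HCMV at 1 PFU/cell, 72 h at 37C, then lysed for luciferase measurement.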
Marburg entry inh: Marburg virus entry inhibition; Marburg virus pseudotyped entry inhibition, cell reporter; Potency, µM (series often up to 37.8 µM), inactives show at the top dose activity change, negative = inhibition, most hits filed as inhibitors; 300,000 tested, 1.8% active; calls by dose curve; tested in HEK293 cells; further: potency means the concentration at half of the fitted maximal effect
An asterisk follows results filed as active; ? = inconclusive; . = no result shown; + = active, no number; [ ] = remark or other dose. On the % scale 0 is the no-effect control and ±100 the full control effect.

SMILES | LASV entry inh | FMDV inh | HCV inhibitor | HCMV antiviral | Marburg entry inh
COc1ccc(NS(=O)(=O)c2cc3[nH]c(=O)c(=O)[nH]c3cc2C)cc1Cl | 15%[46.1 µM] | 5% | . | 2 | .
CCOc1ccc(C(=O)NCc2ccccn2)cc1 | -2% | 63% | 23% | 29 | -3%
CC(NC(=O)Cc1ccc(-c2ccccc2)cc1)c1ccccc1 (stereo not drawn) | ? | -13% | 14µM* | -28 | -3%
O=C(Nc1ccc(CN2CCOCC2)cc1)c1cc2ccccc2o1 | -9% | . | 35µM* | 21 | ?
Cc1cc(C)n(-c2nc3sc4c(c3c(=O)[nH]2)CCCC4)n1 | . | . | . | . | 0%
Cc1cc(NC(=O)CSc2nc3sc4c(c3c(=O)n2C)CCCC4)no1 | 3% | -5% | -3% | 5 | -9%
Cc1c(NC(=O)c2ccc(Cl)cc2)cc(C(C)C)c(O)c1S(=O)(=O)c1ccccc1 | -29%[46.1 µM] | 39% | . | -15 | ?
CCOC(=O)c1ccc2c(c1)nc(COc1ccccc1C#N)n2CC | . | . | -1% | . | .
CCOC(=O)CSc1nnc(NC(=O)c2cc([N+](=O)[O-])cc([N+](=O)[O-])c2)s1 | 19% | 35µM* | 1% | -10 | -1%
COc1ccc(NS(=O)(=O)c2ccc(-c3coc(C)n3)cc2)cc1OC | . | -28% | ? | -92* | .
O=[N+]([O-])c1ccc2nc(-c3ccccc3)oc2c1 | . | 100% | 0% | 38 | .
CCN(CC)CCCNC(=O)c1sc2nc3n(c(=O)c2c1C)CCCCC3 | 1%[46.1 µM] | -17% | . | -15 | .
Cc1ccc(C(NC(=O)N2CCOCC2)=C(Cl)Cl)cc1F | -48% | . | 10µM* | -69* | ?
O=[N+]([O-])c1ccc(CSc2nc3ncc(Br)cc3[nH]2)cc1 | . | 16% | -2% | -62* | .
CCOc1ccc2nc(N3CCC(C(=O)N4CCN(c5ncccn5)CC4)CC3)sc2c1 | . | ? | -11% | 20 | .
Cc1ccc(NC(=O)c2cnccn2)c(OC(F)F)c1 | 5% | 20% | 13µM* | -14 | -3%
Cc1ccc(CNC(=O)CSc2c3c(nc4cc(Cl)ccc24)CCCC3)o1 | 21µM* | 28µM* | 4.5µM* | 6 | ?
Cc1ccc(Cc2c(-c3ccco3)nc3c(C)cc(Br)cn23)cc1 | . | -29% | . | -102* | .
Cc1ccc(C2=NN(S(=O)(=O)c3ccccc3)C(c3ccccc3O)C2)cc1 (stereo not drawn) | ? | 43% | 14µM* | ? | ?
COC(=O)c1cc(C)nc2c1c(=O)nc(SCc1ccccc1F)n2C1CC1 | -15%[46.1 µM] | -27% | . | 4 | .
Cc1cccc(NC(=O)CSc2nc3ccccc3nc2N2CCCCC2)c1 | . | 0% | 1% | -84* | .
O=C(c1ccccc1)N(Cc1nc2ccccc2c(=O)[nH]1)C1CCCC1 | 2% | -23% | 8% | -3 | 0%[46.1 µM]
c1ccc2c(c1)nc(NCc1ccc3c(c1)OCO3)n2CCN1CCOCC1 | 7% | -17% | 31% | -7 | -10%
COc1cccc(NC(=O)C2CCN(C(=O)N3CC(C)Oc4ccccc43)CC2)c1 (stereo not drawn) | 5%[46.1 µM] | 0% | . | 2 | .
COc1ccc(/C=C2\N=C(c3ccccc3Cl)NC2=O)cc1 | . | 53% | ? | -73* | .
SMILES | LASV entry inh | FMDV inh | HCV inhibitor | HCMV antiviral | Marburg entry inh
CCCCSc1nnc2c(n1)OC(c1ccc(C)s1)Nc1ccccc1-2 (stereo not drawn) | 28%[46.1 µM] | 0% | . | ? | 27%[46.1 µM]
COCCCNc1nc2c(S(=O)(=O)c3ccc(C)c(C)c3)nnn2c2ccc(Cl)cc12 | . | -7% | . | 6 | ?
COCCN1CSC(=S)N(Cc2ccco2)C1 | -6% | 25% | 5% | -22 | ?
COC(=O)c1[nH]c2cc(OC)ccc2c1NC(=O)CCN1CCN(c2ccccc2)CC1 | -3% | -11% | -12% | -3 | -13%
COc1ccc(Nc2nc(-c3ccccc3)nc3ccccc23)cc1S(=O)(=O)N1CCOCC1 | . | ? | 22µM* | -60* | .
CCOc1cc(C(=O)OCc2cc(=O)n3nc(CC)sc3n2)cc(OCC)c1OCC | -19%[46.1 µM] | -7% | . | 4 | .
Cc1cccc(C)c1NS(=O)(=O)c1ccc(NC(=O)c2ccc(Cl)c([N+](=O)[O-])c2)cc1 | 11% | -1% | 7.1µM* | -66* | -7%
Cc1cccc(Oc2ccc(NC(=O)CCC(=O)OCC(=O)c3ccc(Br)cc3)cc2)c1C | 0%[46.1 µM] | -1% | . | 0 | -7%[46.1 µM]
CCOc1ccc(OC(=O)c2c(-c3ccccc3Cl)noc2C)cc1 | -12%[46.1 µM] | 40µM* | . | -24 | .
Cn1c(N)c(C(=O)COC(=O)c2cc(C(F)(F)F)nc3ccccc23)c(=O)n(C)c1=O | 2% | . | -6%[8.37 µM] | 12 | 8%
Cc1c(CCC(=O)O)c(=O)oc2cc3occ(-c4ccc(Br)cc4)c3cc12 | -2% | -23% | 7% | -62* | -22%[46.1 µM]
CCOC(=O)CNc1ncnc2c1nnn2C | 7%[46.1 µM] | -8% | . | -25 | .
CCOc1cc(/C=C2\C(=O)N(c3nc(-c4ccc(Br)cc4)cs3)N=C2c2ccccc2)ccc1O | 21% | 5.6µM* | -21% | . | -3%[46.1 µM]
Cc1c(NC(=O)c2cc([N+](=O)[O-])ccc2N2CCOCC2)cccc1-c1nc2ccccc2o1 | ? | -20% | . | -21 | -4%[46.1 µM]
COc1ccc(C(=O)NCC(c2cccnc2)N2CCN(c3ccccc3OC)CC2)cc1 (stereo not drawn) | -26%[46.1 µM] | ? | . | -29 | .
Cc1ccc(NC(=O)CNc2ccccc2CN(C)C2CCCCC2)cc1 | . | -11% | -21% | ? | .
COc1cc2c(ccc3cc(OC)c(OC)c(O)c32)cc1O | . | -1% | ? | -105* | .
CCc1ccccc1NC(=O)c1ccc2c(c1)N(Cc1cccc(Cl)c1)C(=O)c1ccccc1S2(=O)=O | -5%[46.1 µM] | -19% | . | 4 | ?
O=C(NC1CC(=O)N(c2ccc(Cl)cc2)C1)c1cccs1 (stereo not drawn) | -19%[46.1 µM] | -11% | . | 6 | .
COc1cc(C2c3c(-c4cc(C)cc(C)c4O)n[nH]c3C(=O)N2CCCO)cc(OC)c1OC (stereo not drawn) | 8.2µM* | -17% | -10% | 38 | 3%
CC(C)(C)C(=O)Nc1ccc(C(=O)N/N=C/c2ccccc2OC(=O)c2ccc(Cl)cc2)cc1 | ? | -2% | 10µM* | -23 | ?
COc1cc(C2c3c(-c4ccccc4O)n[nH]c3C(=O)N2CCO)ccc1OCC(C)C (stereo not drawn) | ? | -26% | . | 20 | ?
COc1ccc2oc(C(=O)NCc3cc(OC)c(OC)cc3OC)c(C)c2c1 | -21% | ? | 16µM* | -27 | ?
Cc1c(C(=O)NN)nn(-c2ccc(Cl)cc2)c(=O)c1C#N | -23% | 13µM* | 14µM* | -36 | ?
CC(=O)N1CCN(c2ccc(Oc3ccc([N+](=O)[O-])c(C(F)(F)F)c3)cc2)CC1 | ? | ? | 11µM* | . | ?
O=C1C=C(O)c2ccccc2C1=O | . | 7% | . | . | .
